Source: PubChem BioAssay AID1159580 (chemical genetic matrix, 2015)
The whole screen tested about 5,500 compounds, of which about 2,000 (36%) were called active. About 18% were inconclusive and are not listed. Rule as the data show it: active = normalized growth mostly below about 0.91 (no sharp cut-off); inconclusive = no clear call, values can overlap the other calls; inactive = mostly above about 0.92. Some of the results follow.

Assay: chemical genetic growth profiling, strain panel (AID 1159580);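 also: tested at 20 µM; growth read once vehicle control cultures reached saturation at 30 °C; 1 = growth at the plate median or of vehicle wells; lower values mean less growth of the strain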
Details: growth OD

Measured: normalized growth

CN1CCN(CCC=C2c3ccccc3Sc3ccc(S(=O)(=O)N(C)C)cc32)CC1
active: S. cerevisiae deletion strains, locus YLR268W, strain sec22, stronger effect = lower value 0.88 | S. cerevisiae deletion strains, locus YLR418C, strain cdc73, stronger effect = lower value 0.764 | S. cerevisiae deletion strains, locus YML032C, strain rad52, stronger effect = lower value 0.896 | S. cerevisiae deletion strains, locus YMR223W, strain ubp8, stronger effect = lower value 0.899 | S. cerevisiae deletion strains, locus YNL307C, strain MCK1, stronger effect = lower value 0.791 | S. cerevisiae deletion strains, locus YOR270C, strain vph1, stronger effect = lower value 0.763
inactive: S. cerevisiae deletion strains, locus YJR043C, strain POL32, stronger effect = lower value 1.01 | S. cerevisiae deletion strains, locus YJR066W, strain TOR1, stronger effect = lower value 0.922 | S. cerevisiae deletion strains, locus YKL009W, strain mrt4, stronger effect = lower value 0.971 | S. cerevisiae deletion strains, locus YKL068W, stronger effect = lower value 1.01 | S. cerevisiae deletion strains, locus YKL085W, strain MDH1 (second series), stronger effect = lower value 1 | S. cerevisiae deletion strains, locus YKL085W, strain MDH1, stronger effect = lower value 1 | S. cerevisiae deletion strains, locus YKL160W, strain elf1, stronger effect = lower value 0.97 | S. cerevisiae deletion strains, locus YKL190W, strain CNB1, stronger effect = lower value 1.02 | S. cerevisiae deletion strains, locus YKR001C, strain vps1, stronger effect = lower value 0.916 | S. cerevisiae deletion strains, locus YKR026C, strain gcn3, stronger effect = lower value 1.01 | S. cerevisiae deletion strains, locus YKR091W, strain srl3, stronger effect = lower value 1.01 | S. cerevisiae deletion strains, locus YLL001W, strain dnm1, stronger effect = lower value 0.906 | S. cerevisiae deletion strains, locus YLL026W, stronger effect = lower value 1 | S. cerevisiae deletion strains, locus YLL041C, strain sdh2, stronger effect = lower value 0.992 | S. cerevisiae deletion strains, locus YLR027C, strain aat2, stronger effect = lower value 0.982 | S. cerevisiae deletion strains, locus YLR039C, strain RIC1, stronger effect = lower value 1.27 | S. cerevisiae deletion strains, locus YLR058C, strain SHM2, stronger effect = lower value 1.01 | S. cerevisiae deletion strains, locus YLR102C, strain apc9, stronger effect = lower value 0.964 | S. cerevisiae deletion strains, locus YLR113W, strain HOG1, stronger effect = lower value 0.983 | S. cerevisiae deletion strains, locus YLR221C, strain rsa3, stronger effect = lower value 0.979 | S. cerevisiae deletion strains, locus YLR258W, strain gsy2, stronger effect = lower value 0.991 | S. cerevisiae deletion strains, locus YLR262C, strain YPT6 (second series), stronger effect = lower value 1.11 | S. cerevisiae deletion strains, locus YLR262C, strain YPT6, stronger effect = lower value 1.31 | S. cerevisiae deletion strains, locus YLR320W, strain mms22, stronger effect = lower value 0.893 | S. cerevisiae deletion strains, locus YLR330W, strain CHS5, stronger effect = lower value 1 | S. cerevisiae deletion strains, locus YLR342W, strain FKS1 (second series), stronger effect = lower value 0.99 | S. cerevisiae deletion strains, locus YLR342W, strain FKS1, stronger effect = lower value 0.954 | S. cerevisiae deletion strains, locus YLR357W, strain rsc2, stronger effect = lower value 0.983 | S. cerevisiae deletion strains, locus YLR370C, strain arc18, stronger effect = lower value 0.964 | S. cerevisiae deletion strains, locus YLR371W, strain rom2, stronger effect = lower value 0.976 | S. cerevisiae deletion strains, locus YLR384C, strain iki3, stronger effect = lower value 1.02 | S. cerevisiae deletion strains, locus YML016C, strain PPZ1, stronger effect = lower value 1 | S. cerevisiae deletion strains, locus YML120C, strain ndi1, stronger effect = lower value 0.984 | S. cerevisiae deletion strains, locus YML124C, strain tub3, stronger effect = lower value 0.988 | S. cerevisiae deletion strains, locus YMR058W, strain fet3, stronger effect = lower value 0.954 | S. cerevisiae deletion strains, locus YMR078C, strain ctf18, stronger effect = lower value 0.983 | S. cerevisiae deletion strains, locus YMR125W, strain sto1, stronger effect = lower value 1 | S. cerevisiae deletion strains, locus YMR129W, stronger effect = lower value 1.03 | S. cerevisiae deletion strains, locus YMR205C, strain PFK2, stronger effect = lower value 0.96 | S. cerevisiae deletion strains, locus YMR231W, strain pep5, stronger effect = lower value 1.02 | S. cerevisiae deletion strains, locus YMR263W, strain SAP30, stronger effect = lower value 1.02 | S. cerevisiae deletion strains, locus YMR307W, strain GAS1, stronger effect = lower value 1.07 | S. cerevisiae deletion strains, locus YNL067W, strain RPL9B, stronger effect = lower value 1.01 | S. cerevisiae deletion strains, locus YNL071W, strain lat1, stronger effect = lower value 0.978 | S. cerevisiae deletion strains, locus YNL183C, strain NPR1, stronger effect = lower value 0.946 | S. cerevisiae deletion strains, locus YNL209W, strain ssb2, stronger effect = lower value 0.972 | S. cerevisiae deletion strains, locus YNL233W, strain BNI4, stronger effect = lower value 1 | S. cerevisiae deletion strains, locus YNL248C, strain rpa49, stronger effect = lower value 0.942 | S. cerevisiae deletion strains, locus YNL250W, strain rad50, stronger effect = lower value 0.992 | S. cerevisiae deletion strains, locus YNL271C, strain bni1, stronger effect = lower value 0.986 | S. cerevisiae deletion strains, locus YNL298W, strain CLA4, stronger effect = lower value 0.977 | S. cerevisiae deletion strains, locus YNL322C, strain KRE1 (second series), stronger effect = lower value 0.996 | S. cerevisiae deletion strains, locus YNL322C, strain KRE1, stronger effect = lower value 1.01 | S. cerevisiae deletion strains, locus YNR049C, strain mso1, stronger effect = lower value 1.01 | S. cerevisiae deletion strains, locus YNR052C, strain pop2, stronger effect = lower value 0.971 | S. cerevisiae deletion strains, locus YOL006C, strain TOP1, stronger effect = lower value 0.983 | S. cerevisiae deletion strains, locus YOL012C, strain htz1 0.994 | S. cerevisiae deletion strains, locus YOL147C, strain pex11, stronger effect = lower value 0.959 | S. cerevisiae deletion strains, locus YOR001W, strain rrp6, stronger effect = lower value 0.977 | S. cerevisiae deletion strains, locus YOR061W, strain CKA2, stronger effect = lower value 1 | S. cerevisiae deletion strains, locus YOR069W, strain VPS5, stronger effect = lower value 1.01 | S. cerevisiae deletion strains, locus YOR070C, strain gyp1, stronger effect = lower value 0.991 | S. cerevisiae deletion strains, locus YOR080W, strain dia2, stronger effect = lower value 1.03 | S. cerevisiae deletion strains, locus YOR083W, strain WHI5, stronger effect = lower value 0.937 | S. cerevisiae deletion strains, locus YOR106W, strain vam3, stronger effect = lower value 1 | S. cerevisiae deletion strains, locus YOR136W, strain idh2, stronger effect = lower value 0.981 | S. cerevisiae deletion strains, locus YOR144C, strain elg1, stronger effect = lower value 0.988 | S. cerevisiae deletion strains, locus YOR184W, strain ser1, stronger effect = lower value 0.934 | S. cerevisiae deletion strains, locus YOR231W, strain MKK1, stronger effect = lower value 0.984 | S. cerevisiae deletion strains, locus YOR265W, strain rbl2, stronger effect = lower value 0.995 | S. cerevisiae deletion strains, locus YOR290C, strain snf2, stronger effect = lower value 0.913 | S. cerevisiae deletion strains, locus YOR316C, strain cot1, stronger effect = lower value 0.968 | S. cerevisiae deletion strains, locus YPL051W, strain arl3, stronger effect = lower value 0.95 | S. cerevisiae deletion strains, locus YPL078C, strain atp4, stronger effect = lower value 0.925 | S. cerevisiae deletion strains, locus YPL106C, strain sse1, stronger effect = lower value 0.947 | S. cerevisiae deletion strains, locus YPL240C, strain hsp82, stronger effect = lower value 0.999 | S. cerevisiae deletion strains, locus YPL256C, strain CLN2, stronger effect = lower value 0.965 | S. cerevisiae deletion strains, locus YPR119W, strain clb2, stronger effect = lower value 0.968 | S. cerevisiae deletion strains, locus YPR141C, strain kar3, stronger effect = lower value 1.02 | S. cerevisiae deletion strains, locus YPR163C, strain tif3, stronger effect = lower value 0.977 | S. cerevisiae deletion strains, locus YPR167C, strain met16, stronger effect = lower value 0.985 | S. cerevisiae deletion strains, strain wtn01, stronger effect = lower value 0.953 | S. cerevisiae strains, strain wild type, stronger effect = lower value 1.01
